Results: PubChem BioAssay (NCI)
About 83,000 compounds went through this panel and 20% of them were active in at least one assay; those are over-represented in the sample as a whole.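 Interpretation: 100, growth as untreated; towards 0, rising growth inhibition; 0, no net growth; 0 to -100, cell death. Compounds scoring below 10 were considered active.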 A number with no mark means an inactive call. Calls of active or inactive are those of the source.

How the values were obtained:
Assay in all cases: NCI-60 one-dose screen, 48 h (100 = growth as untreated, 0 = no growth, -100 = all killed)
Details in all cases: 10 µM unless noted
[1] = tested on: HCT-15 colon
[2] = tested on: HT29 colon
[3] = tested on: SNB-75 CNS
[4] = tested on: SNB-19 CNS
[5] = tested on: U251 CNS
[6] = tested on: PC-3 prostate
[7] = tested on: SK-MEL-5 melanoma
[8] = tested on: UACC-62 melanoma
[9] = tested on: LOX IMVI melanoma
[10] = tested on: SK-MEL-28 melanoma

C(=C1c2ccccc2-c2ccccc21)c1ccccn1
growth [1]: 42.8% | growth [2]: 17% | growth [3]: 62.5% | growth [4]: 73.6% | growth [5]: 50.4% | growth [6]: 78.1% | growth [7]: 78.3% | growth [8]: 52.9% | growth [9]: 57.2% | growth [10]: 81%

CCC(C)C1NC(=O)C(CCNCS(=O)(=O)O)NC(=O)C(NC(=O)C(CCNCS(=O)(=O)O)NC(=O)C(NC(=O)C(CCNCS(=O)(=O)O)NC(=O)CCCCC(C)C)C(C)O)CCNC(=O)C(C(C)O)NC(=O)C(CCNCS(=O)(=O)O)NC(=O)C(CCNCS(=O)(=O)O)NC(=O)C(C(C)CC)NC1=O (stereo not given)
growth [1]: 99.6% | growth [2]: 17.3% | growth [3]: 48.5% | growth [4]: 54.9% | growth [5]: 33.3% | growth [6]: 61.6% | growth [7]: 4.4% (active) | growth [8]: 47.5% | growth [9]: 48.8% | growth [10]: 49.8%

O=C(CSc1ncc(-c2ccccc2)n1-c1ccccc1)Nc1ccc(-c2nc3ccccc3s2)cc1
growth [1]: 69% | growth [2]: 38.1% | growth [3]: 103% | growth [4]: 90.4% | growth [5]: 24.7% | growth [6]: 80% | growth [7]: 75.7% | growth [8]: 87.3% | growth [9]: 63.5% | growth [10]: 80%

O=C(CNC(=O)c1cccc2ccccc12)Nc1ccccc1Oc1ccc(O)cc1
growth [1]: 27.4% [5 µM] | growth [2]: 4.1% [5 µM] (active) | growth [3]: 19.7% [5 µM] | growth [4]: 51.9% [5 µM] | growth [5]: 20.8% [5 µM] | growth [6]: 31.1% [5 µM] | growth [7]: 27.7% [5 µM] | growth [8]: 55% [5 µM] | growth [9]: 40.9% [5 µM] | growth [10]: 59.9% [5 µM]

CCCCCc1c(C)[nH]c(/C=C2\N=C(c3ccc[nH]3)C=C2Oc2ccc(Cl)cc2)c1C
growth [1]: -26.6% [100 µM] (active) | growth [2]: 0.582% [100 µM] (active) | growth [3]: -40% [100 µM] (active) | growth [4]: -32.9% [100 µM] (active) | growth [5]: -94.9% [100 µM] (active) | growth [6]: 5.67% [100 µM] (active) | growth [7]: -90% [100 µM] (active) | growth [8]: -83.2% [100 µM] (active) | growth [9]: -69.2% [100 µM] (active) | growth [10]: -52.4% [100 µM] (active)

CNNc1ncnc2c1cnn2-c1ccc(S(N)(=O)=O)cc1
growth [1]: 103% | growth [2]: 95.2% | growth [3]: 104% | growth [4]: 105% | growth [5]: 98.5% | growth [6]: 81.4% | growth [7]: 91.2% | growth [8]: 100% | growth [9]: 97.5% | growth [10]: 109%

Nc1ccc(N=Nc2ccccc2)cc1[N+](=O)[O-]
growth [1]: 68.8% | growth [2]: 92% | growth [3]: 73.3% | growth [4]: 95.3% | growth [5]: 86.7% | growth [6]: 83.9% | growth [7]: 93.1% | growth [8]: 73% | growth [9]: 77.9% | growth [10]: 119%

Cc1sc2nc(NCCc3cccs3)[nH]c(=O)c2c1C
growth [1]: 59.6% | growth [2]: 85.1% | growth [3]: 90.1% | growth [4]: 90.2% | growth [5]: 75.8% | growth [6]: 71.9% | growth [7]: 90.8% | growth [8]: 63.1% | growth [9]: 88.7% | growth [10]: 100%

Cc1ccc(/C=C(/C#N)n2nnc3ncccc32)cc1
growth [1]: 2.19% (active) | growth [2]: 6.53% (active) | growth [3]: -2.77% (active) | growth [4]: 56.7% | growth [5]: 40.4% | growth [6]: 22.3% | growth [7]: 12.5% | growth [8]: 22.1% | growth [9]: 4.54% (active) | growth [10]: 28.3%

COc1c(O)cc2c(c1CC=C(C)C)OC(=O)c1c(cc(O)c(CC=C(C)C)c1O)O2
growth [1]: 44.1% | growth [2]: 86.9% | growth [3]: 49.7% | growth [4]: 48.4% | growth [5]: 27.2% | growth [6]: 24.5% | growth [7]: 40.8% | growth [8]: 67.2% | growth [9]: -27.5% (active) | growth [10]: 80.5%

C[C@@H]1CN(c2nc3c(cc2F)c(=O)c(C(=O)O)cn3C(C)(C)C)C[C@H](C)N1
growth [1]: 106% | growth [2]: 95.8% | growth [3]: 114% | growth [4]: 106% | growth [5]: 103% | growth [6]: 89.1% | growth [7]: 92.4% | growth [8]: 90% | growth [9]: 90.5% | growth [10]: 122%

NS(=O)(=O)c1ccc(-n2ncc3c(NC4CCCCC4)ncnc32)cc1
growth [1]: 86.4% | growth [2]: 81.9% | growth [3]: 113% | growth [4]: 94.1% | growth [5]: 96.3% | growth [6]: 92.9% | growth [7]: 88.1% | growth [8]: 97.2% | growth [9]: 80.8% | growth [10]: 98%

COc1cc(/C=N/NC(=O)c2ccc(C(F)(F)F)nc2Nc2ccc(Cl)cc2C)ccc1O
growth [1]: 27.9% | growth [2]: 45.2% | growth [3]: 19.7% | growth [4]: 54.4% | growth [5]: 33.8% | growth [6]: 24.8% | growth [7]: -61.3% (active) | growth [8]: 44.5% | growth [9]: 33.7% | growth [10]: 42.5%

O=C(CNC(=O)c1cccc2ccccc12)Nc1ccccc1Cc1ccccc1
growth [1]: 28% [5 µM] | growth [2]: 4.74% [5 µM] (active) | growth [3]: 32% [5 µM] | growth [4]: 54.3% [5 µM] | growth [5]: 24.3% [5 µM] | growth [6]: 31.6% [5 µM] | growth [7]: 34.4% [5 µM] | growth [8]: 51.3% [5 µM] | growth [9]: 38.2% [5 µM] | growth [10]: 61% [5 µM]

CCCCCCCCCCN1CCC(N2CCCCC2)CC1
growth [1]: -5.57% (active) | growth [2]: -38.9% (active) | growth [3]: -47.8% (active) | growth [4]: 28.2% | growth [5]: 4.67% (active) | growth [6]: 16% | growth [7]: -96.9% (active) | growth [8]: -79.7% (active) | growth [9]: -72.8% (active) | growth [10]: -29.1% (active)

COc1cnc2c(c1)C(=O)c1c-2n(CCCNC(C)C)c(=O)c2cc(F)ccc12
growth [1]: -5.08% (active) | growth [2]: 0.147% (active) | growth [3]: -22.5% (active) | growth [4]: 11% | growth [5]: -32.8% (active) | growth [6]: -5.02% (active) | growth [7]: -98.5% (active) | growth [8]: -44.2% (active) | growth [9]: -68% (active) | growth [10]: -11.1% (active)

C(#Cc1ccccc1C#Cc1ccccn1)c1ccc(OCCCCCCOc2ccc(C#Cc3ccccc3C#Cc3ccccn3)cc2)cc1
growth [1]: 41.2% | growth [2]: 93% | growth [3]: 92.6% | growth [4]: 72.5% | growth [5]: 50.3% | growth [6]: 39.6% | growth [7]: 20.6% | growth [8]: 23.9% | growth [9]: 14.7% | growth [10]: 81.8%

COc1ccc(CNC(=O)c2c(C)n([O-])c3cc(F)c(F)cc3[n+]2=O)cc1
growth [1]: 36.8% | growth [2]: 93% | growth [3]: 93% | growth [4]: 93.9% | growth [5]: 94.9% | growth [6]: 94% | growth [7]: 97.5% | growth [8]: 87.7% | growth [9]: 57.1% | growth [10]: 93.7%

CCOc1cc(/C=C/C(=O)C(C(=O)/C=C/c2ccc(OC(=O)CNc3nnc(C)s3)c(OCC)c2)C(=O)CNc2nnc(C)s2)ccc1OC(=O)CNc1nnc(C)s1
growth [1]: -60.1% (active) | growth [2]: -100% (active) | growth [3]: -15.8% (active) | growth [4]: 32.4% | growth [5]: -61.4% (active) | growth [6]: -27.9% (active) | growth [7]: -83.4% (active) | growth [8]: -88.7% (active) | growth [9]: -100% (active) | growth [10]: -68.5% (active)

O=C(Nc1ccccc1)P(=O)(O)c1ccccc1
growth [1]: 99.5% | growth [2]: 114% | growth [3]: 78.8% | growth [4]: 103% | growth [5]: 94.6% | growth [6]: 95.5% | growth [7]: 102% | growth [8]: 94.1% | growth [9]: 96% | growth [10]: 102%

O=c1c2ccccc2c2nccn2c2cc(Cl)ccc12
growth [1]: 129% | growth [2]: 83.8% | growth [3]: 73.3% | growth [4]: 119% | growth [5]: 105% | growth [6]: 72.5% | growth [7]: 72.6% | growth [8]: 129% | growth [9]: 95.4% | growth [10]: 96.8%

FCc1ncc(-c2ccc(C(F)(F)F)cc2)c(NC2CCCCCC2)n1
growth [1]: 9.18% [100 µM] (active) | growth [2]: -33.6% [100 µM] (active) | growth [3]: 28.6% [100 µM] | growth [4]: 32.6% [100 µM] | growth [5]: -29.7% [100 µM] (active) | growth [6]: 7.27% [100 µM] (active) | growth [7]: -3.43% [100 µM] (active) | growth [8]: 3.7% [100 µM] (active) | growth [9]: -52.6% [100 µM] (active) | growth [10]: 33.6% [100 µM]

Clc1ccc(C2c3ccccc3-c3nccn32)c(Cl)c1 (stereo not given)
growth [1]: 72.1% | growth [2]: 77.9% | growth [3]: 83.1% | growth [4]: 88.8% | growth [5]: 86.3% | growth [6]: 64.2% | growth [7]: 47.3% | growth [8]: 73.2% | growth [9]: 76.5% | growth [10]: 112%

O=C(/C=C(\Nc1ccccc1)c1ccccc1)c1cn(-c2ccc([N+](=O)[O-])cc2)nn1
growth [1]: 84.7% | growth [2]: 96.9% | growth [3]: 91.8% | growth [4]: 97.6% | growth [5]: 87.5% | growth [6]: 80.1% | growth [7]: 97.1% | growth [8]: 84.9% | growth [9]: 88.5% | growth [10]: 83.7%

O=C1NC(=S)S/C1=C\c1cc(Br)ccc1O
growth [1]: 97.8% | growth [2]: 119% | growth [3]: 97.8% | growth [4]: 107% | growth [5]: 99.9% | growth [6]: 104% | growth [7]: 92.6% | growth [8]: 84.8% | growth [9]: 100% | growth [10]: 111%

COc1cnc2c(c1)C(=O)c1c-2n(CCCn2ccnc2)c(=O)c2cc(F)ccc12
growth [1]: -28.4% (active) | growth [2]: -16.2% (active) | growth [3]: 4.31% (active) | growth [4]: 16.6% | growth [5]: -27.1% (active) | growth [6]: -4.35% (active) | growth [7]: -96.2% (active) | growth [8]: -55% (active) | growth [9]: -68.9% (active) | growth [10]: -62.5% (active)
